The values that follow come from PubChem BioAssay (Tox21).

Results filed as inconclusive are left out. Where a call stands in place of a potency, no number is given. The source made the active and inactive calls. The call rests on the fitted dose curve; in most records, active means well fitted activation curve with a large enough effect in the repeat runs; inconclusive means weak or mixed curves, or effect the other way; inactive means no such curve, though single readings can be large or run the other way.
Potency means the concentration at half of the fitted maximal effect.

The nature of the assay: qHTS assay to identify small molecule agonists of the retinoic acid receptor (RAR) signaling pathway (AID 1159553). Particulars: C3RL4 RARE luciferase reporter, agonist, 6 h; series mostly up to 73.3 µM. The text has this: National Center for Advancing Translational Sciences [NCATS] NIH Chemical Genomics Center [NCGC] U.S. Environmental Protection Agency [EPA] National Institutes of Environmental Health Sciences [NIEHS] National Toxicology Program [NTP] Assay overview: All-trans Retinoic acid (atRA) is the potent natural metabolite of retinol and plays an important role in normal embryonic development and maintenance of cellular phenotype in adult animals. atRA is the activating ligand for the retinoic acid receptors (RARs) which form heterodimers with retinoid X receptors (RXRs) on the retinoic acid response element (RARE). Through activation of the RAR/RXRs nuclear receptors, atRA regulates the transcription of a large number of protein-coding genes and regulatory RNAs. Intracellular levels of atRA are controlled by the retinol signaling pathway (RSP) that regulates the biosynthesis and catabolism of atRA to maintain physiological levels. Chemicals that interfere with the RSP can cause abnormal intracellular levels of atRA and therefore are potential developmental toxicants. To assess compounds for the potential adverse effect on embryonic development through interfering with retinol signaling, a cell-based RARE luciferase reporter gene assay was used. C3RL4 cell line (OARSA/CFSAN/FDA, Laurel, MD) was used to screen Tox21 10K compound library for identifying activators of the RSP.
Assay Protocol Summary: C3RL4 cells were seeded at 1,000/well in 5 uL of assay medium into white solid 1,536-well tissue culture plates (Greiner Bio-One North America Inc. Monroe, NC) using a Multidrop Combi (Thermo Scientific, Waltham, MA) dispenser. After incubation at 37 C and 5% CO2 for an overnight, 23 nL of compounds dissolved in DMSO, positive control or DMSO only were transferred by a Pintool station (Kalypsys, San Diego, CA). After 6 hr incubation at 37 C and 5% CO2, 5 uL of Amplite Luciferase reagent (AAT Bioquest Inc. Sunnyvale, CA) was added to each assay plate using a Flying Reagent Dispenser (FRD) (Aurora Discovery, San Diego, CA). Luminescence was quantified on a ViewLux plate reader (PerkinElmer, Waltham, MA) after 30 min incubation at room temperature.
Consider `O=C(CCC1CCN(Cc2ccccc2)CC1)c1ccc2c(c1)NCCCC2`, for which the Potency entry was “inactive”.
As for `COc1cc2c(N3CCN(C(=O)Nc4ccc(OC(C)C)cc4)CC3)ncnc2cc1OCCCN1CCCCC1`, the Potency entry was “inactive”.
Turning to `COc1ccc(CCC(=O)c2c(O)cc(O[C@@H]3O[C@H](CO)[C@@H](O)[C@H](O)[C@H]3O[C@@H]3O[C@@H](C)[C@H](O)[C@@H](O)[C@H]3O)cc2O)cc1O`, the Potency entry was “inactive”.
As to `C[Si]1(C)O[Si](C)(C)O[Si](C)(C)O1`, the Potency result was “inactive”.
With `C[Si](NC1CCCCC1)(NC1CCCCC1)NC1CCCCC1`, the Potency result is “inactive”.
On to `Oc1ccc(Nc2ccccc2)cc1`, for which the Potency result is “inactive”.
As for `C=CC(C)(C)CC(=O)OC`, the Potency entry was “inactive”.
Regarding `CC(=O)Nc1ccc(N)cc1`, the Potency result is “inactive”.
For `O=C(O)c1ccccc1NCCc1ccccc1` the value was 23.7 µM (active).
`ON(Cc1ccccc1)Cc1ccccc1`: the Potency result is “inactive”.
For `Brc1cc(-c2ccc(Br)c(Br)c2Br)cc(Br)c1Br` the value was “inactive”; for `N#C/C(=C1/SC[C@@H](c2ccc(Cl)cc2Cl)S1)n1ccnc1`, “inactive”.
`Cc1cnc(C)c(C)n1`: the Potency entry was “inactive”.
For the compound `NCC1CCCC(CN)C1` (stereo not given), the Potency result was “inactive”.
For the compound `CCCCCCCCCCCCCCCCBr`, the Potency result is “inactive”.
Regarding `Nc1c(I)cc(I)c(C(=O)N(CCC(=O)O)c2ccccc2)c1I`, the Potency result was “inactive”.
As for `Cc1cc2nc3ccc(=[N+](C)C)cc-3sc2cc1N`, the Potency is 1.88 µM (active).
With `CCCCCCCCCCCCCCC[C@H](O)[C@@H](N)CO`, the Potency result was “inactive”.
For `CO[C@H]1O[C@H](CO)[C@@H](O)[C@H](O)[C@H]1O`, the Potency result was “inactive”.
On to `CCC(C(=O)OCCOCCN(CC)CC)c1ccccc1` (stereo not given), for which the Potency result is “inactive”.
Turning to `CC[C@@H]([C@H](C)O)n1ncn(-c2ccc(N3CCN(c4ccc(OC[C@@H]5CO[C@@](Cn6cncn6)(c6ccc(F)cc6F)C5)cc4)CC3)cc2)c1=O`, the Potency entry was “inactive”.
`CCCCCCOC(=O)C(C)C`: the Potency result is “inactive”.
Take `CCC(Cc1ccccc1)(C(=O)c1ccc(N2CCOCC2)cc1)N(C)C` (stereo not given): the Potency entry was “inactive”.
For `O=C(Nc1ccccc1)Nc1ccccc1` the value was 2.18 µM (active); for `COC(=O)Nc1nc2ccc(C(=O)c3cccs3)cc2[nH]1`, “inactive”.
`CC(C)(C)C(=O)O`: the Potency result was “inactive”.
With `CC1(C)O[C@@H]2C[C@H]3[C@@H]4CCC5=CC(=O)C=C[C@]5(C)[C@H]4[C@@H](O)C[C@]3(C)[C@]2(C(=O)CO)O1`, the Potency entry is “inactive”.
The result for `CC(=O)Oc1ccc2c(c1)CC[C@@H]1[C@@H]2CC[C@]2(C)[C@@H](O)CC[C@@H]12` reads “inactive”; that for `CCCCC(CC)C(=O)OCCOCCOCCOCCOC(=O)C(CC)CCCC` (stereo not given), “inactive”; that for `CN1C(=O)CC(C)(c2ccccc2)C1=O` (stereo not given), “inactive”.
The result for `O=C(N/N=C/c1ccc([N+](=O)[O-])o1)c1ccc(O)cc1` reads “inactive”; that for `C[N+]1(C)CCC(=C(c2ccccc2)c2ccccc2)CC1`, “inactive”; that for `CCCCCCCC/C=C\CCCCCCCC(=O)OC(CO)CO`, “inactive”.
For `O=C1OCCN1/N=C/c1ccc([N+](=O)[O-])o1` the value was “inactive”.
`O=C(O)c1cccnc1C(=O)O`: the Potency entry was “inactive”.
On to `CCN(Cc1cccc(S(=O)(=O)O)c1)c1ccc(C(=C2C=CC(=[N+](CC)Cc3cccc(S(=O)(=O)[O-])c3)C=C2)c2ccccc2)cc1`, for which the Potency entry was “inactive”.
Regarding `CC(C)=CC=O`, the Potency result is “inactive”.
Consider `COCCOC(=O)C1=C(C)NC(C)=C(C(=O)OC/C=C/c2ccccc2)C1c1cccc([N+](=O)[O-])c1` (stereo not given), for which the Potency result was “inactive”.
For `Cc1nc2ccccn2c(=O)c1CCN1CCC(C(=O)c2ccc(F)cc2)CC1` the value was “inactive”; for `CCCOC(=O)c1ccc(N)cc1`, 23.7 µM (active).
